# Only some compounds are listed: those with a hit (about 15% of all), similar ones and a draw of the others.
# Pf growth 96h: Primary qHTS for delayed death inhibitors of the malarial parasite plastid, 96 hour incubation; P. falciparum luciferase reporter growth, 96 h; Potency, µM (series often up to 28.7 µM), inactives show at the top dose activity change, negative = inhibition, most hits filed as inhibitors; 6.9% of 320,000 active; also: potency is read from the fitted curve at half-maximal effect; % is scaled to controls: 0 for no effect and ±100 for the full control effect
#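 P. falciparum expressing integrated firefly luciferase grown in erythrocytes (2% hematocrit, 0.05% parasitemia final) with compounds for 96 hours at 37 C, 5% CO2. Growth inhibition read as loss of luminescence after adding luciferase detection reagent.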
# SARS PLpro yeast: qHTS of Yeast-based Assay for SARS-CoV PLP. S. cerevisiae expressing SARS-CoV PLpro, growth rescue. Potency, µM (highest dose often 32.9 µM), for inactives: at the top dose activity, positive = growth rescue, usual class: activators. 0.19% of 330,000 active. AID 485353, 2010; calls by dose curve; also: potency is read from the fitted curve at half-maximal effect; 0% is about no effect; nearly all actives have a fitted effect of over 55% in size
# HCMV inh: qHTS Assay for inhibitors of the human cytomegalovirus (HCMV) | HFF cells, HCMV-luciferase reporter, 72 h; stronger effect = lower value | activity change, negative = inhibition, % at 57.5 µM | 4.5% of 410,000 active | AID 1259415, 2018; in the data active = activity change below about -60%; inconclusive = no clear call, values can overlap the other calls; inactive = above about -39%; also: % is scaled to controls: 0 for no effect and ±100 for the full control effect
#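 Luciferase read-out from HCMV-luciferase-infected HFFs (MOI 1 PFU/cell) 72 h post infection at 37C; compounds added after 16 h cell attachment; activity normalized between buffer-only basal and Salinomycin (10uM) inhibitor controls.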
# Sm TGR block: qHTS Assay for the Inhibitors of Schistosoma Mansoni Peroxiredoxins. Schistosoma mansoni thioredoxin glutathione reductase (TGR), Q962Y6. purified TGR, DTNB reduction, TNB absorbance 405 nm. Potency, µM (titrated, usually from 114 µM), for the others: at the highest dose activity change, negative = inhibition, usual class: inhibitors. 3% of 360,000 active. AID 485364, 2010; also: potency is read from the fitted curve at half-maximal effect; % is scaled to controls: 0 for no effect and ±100 for the full control effect; nearly all actives have a fitted effect of over 60% in size
#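 Kinetic colorimetric format: TGR-catalysed, NADPH-driven DTNB reduction monitored via TNB absorbance. Enzyme dispensed at 20 nM; compound exposure 15 min at room temperature before reaction start.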
# HCV inh: qHTS Assay for Inhibitors of Hepatitis C Virus (HCV); Huh7.5.1 HCVcc-Cre infection, luciferase reporter, 44 h; Potency, µM (highest dose often 41.8 µM), for inactives: at the top dose activity change, negative = inhibition, most hits filed as inhibitors; 3.4% of 340,000 active; AID 651820, 2012; also: potency is read from the fitted curve at half-maximal effect; % is scaled to controls: 0 for no effect and ±100 for the full control effect
#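 Antiviral activity was scored by luciferase reporter output from cells infected with HCVcc-Cre (~0.5 moi) in presence of compound, 44 h infection period, cells seeded 1,000/well 4 h prior.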
# Pf growth 48h: Primary qHTS for delayed death inhibitors of the malarial parasite plastid, 48 hour incubation | P. falciparum luciferase growth in erythrocytes, 48 h | Potency, µM (doses to about 28.7 µM), inactives show at the highest dose activity change, negative = inhibition, most hits filed as inhibitors | 5.9% of 310,000 active; also: potency is read from the fitted curve at half-maximal effect; % is scaled to controls: 0 for no effect and ±100 for the full control effect
#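 Growth was read as firefly luciferase luminescence after a 48 h, 37 C, 5% CO2 exposure of compounds to reporter-bearing P. falciparum cultures (0.1% parasitemia, 2% hematocrit final) in Albumax-supplemented RPMI 1640.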
# Numbers without * were called inactive; u = inconclusive; x = no result shown; [ ] = another dose, or the depositor's remark. Unless noted, calls follow the shape of the dose curve; as a rule, active = well fitted curve in the direction sought with a large enough effect; inconclusive = small, poorly fitted or top-dose-only effect, or another doubt; inactive = no such curve, though single readings can be large; an effect the other way counts as inactive or inconclusive.
SMILES,Pf growth 96h,SARS PLpro yeast,HCMV inh,Sm TGR block,HCV inh,Pf growth 48h
Cc1ccc(-n2c(SCC(=O)N3CCC(C)CC3)nc3c([nH]c4ccccc43)c2=O)cc1,x,x,-29,8%,x,x
CCn1c(=O)c2[nH]c(SC)nc2n(CC)c1=O,x,x,-4,x,x,x
Cc1ccc(Oc2ccccc2/C=C/C(=O)O)cc1,17%,-4%,9,-1%,18%,-1%
COc1ccccc1CNC(=O)C1CCC(CNS(=O)(=O)c2ccc(C)cc2)CC1 (stereo unspecified),7.4µM*,3%,-5,5%,u,u
CC(=O)CCc1ccc(OCC(=O)Nc2cccc(S(=O)(=O)N(C)c3ccccc3)c2)cc1,u,-1%,-8,-1%,-26%,u
COc1ccccc1NC(=O)N(Cc1ccccc1)c1ccccn1,u,-6%,5,5%,2%,12µM*
Cc1cccc(-n2cc(-c3ccccc3)c3c(NC(C)C)ncnc32)c1,x,x,-20,39%,x,x
COc1ccc(CNC(=O)c2cc(C3CC3)nc3c2cnn3C(C)C)cc1,15µM*,-2%,23,-4%,2.2µM*,13µM*
CCCCCCCC(=O)N[C@H]1CC[C@@]23CCCN2C(=O)CCC[C@H]3[C@H]1Cc1ccccc1,x,x,1,x,x,x
C=CCN(CC=C)C(=O)c1cccc(S(=O)(=O)N2c3ccccc3CC2C)c1 (stereo unspecified),u,-1%,-37,6%,u,2.3µM*
COCCCNC(=O)c1ccc(-n2nc(C(F)(F)F)cc2-c2cccs2)cc1,x,-13%,u,-1%,7%,12µM*
Cc1ccc(CSC2=Nc3ccccc3C3=NC(CCC(=O)NCCc4ccccc4)C(=O)N23)cc1 (stereo unspecified),x,x,-90*,-2%,x,x
CCc1nc2ccc(C(=O)NCc3ccc4c(c3)OCO4)cn2c1N(C)Cc1cccs1,x,x,-9,x,x,x
CS(=O)(=O)Nc1ccccc1C(=O)N1CCN(c2ccccc2)CC1,-3%,2%,32,-17%,x,x
COc1ccccc1Nc1c2c(nc3ccc(NC(=O)/C=C/c4cccc(OC)c4OC)cc13)CCCC2,x,x,-99*,0%,x,x
COc1ccc(OC)c(NC(=O)CSc2nnc(-c3ccco3)n2-c2ccc(C(=O)O)cc2)c1,0.41µM*,-3%,11,4%,-3%,4.7µM*
CC(C)C[C@@H](CN(C)N=O)N(C[C@H](Cc1ccccc1)N(CCc1ccccc1)N=O)N=O,u,0%,-20,40µM*,-19%,u
CC(C)NC(=NCc1ccc(Cl)cc1Cl)Nc1ccccc1,u,-1%,-101*,0%,u,x
Cc1cc(=O)[nH]c2nnc(SCc3cccc(C(F)(F)F)c3)n12,x,x,u,0%,x,x
CCCCNC(=O)CSc1nc2cc3c(cc2c(=O)n1Cc1ccc(C(=O)NCCc2ccc(OC)c(OC)c2)cc1)OCO3,x,x,-11,-1%,x,x
COC(OC)c1ccnc(-c2ccc(OC(=O)c3ccccc3)cc2)n1,31%,-1%,30,1%,-2%,31%
CC(=O)c1c(C)[nH]c(C(=O)OCCOc2ccccc2)c1C,374%,-1%,u,1%,8.9µM*,466%
COc1ccc(C2=Nc3nc(-c4ccccc4)cn3C(c3ccc(OC)cc3)C2)cc1 (stereo unspecified),u,-3%,u,1%,-10%,2.9µM*
Cc1nnc(SCC(=O)Nc2nnc(SCc3cccc(Br)c3)s2)s1,7.4µM*,-9%,16,3%,14%,8%
Cc1ccc2nc3c(c(N)c2c1)CCN3c1ccccc1,u,0%,16,-33%,u,u
SMILES,Pf growth 96h,SARS PLpro yeast,HCMV inh,Sm TGR block,HCV inh,Pf growth 48h
CCc1ccc2c(c1)C(c1ccc([N+](=O)[O-])cc1)=NNC(c1ccc(C)cc1)=N2,37%,8%,36,-18%,-3%,37%
COc1cc(NC(=O)C2C3C=CC(C3)C2C(=O)O)c(OC)cc1Cl (stereo unspecified),-28%,-1%,45,-5%,7%,12%
NC1CCN(c2nc3c(cc2F)c(=O)c(C(=O)O)cn3-c2ccc(F)cc2F)C1 (stereo unspecified),1.1µM*,x,-29,x,4%,3.8µM*
COc1ccc(C(=O)N/C(=C/c2ccco2)C(=O)NC2CCS(=O)(=O)C2)cc1 (stereo unspecified),u,-2%,-8,u,2%,20%
COC(CNC(=O)CN1CCN(Cc2ccccc2F)C1=O)OC,u,1%,19,-29%,10%,u
CCOC(=O)c1c(C)[nH]c(C)c1S(=O)(=O)N1CCN(c2cc(Cl)ccc2C)CC1,x,x,-90*,0%,x,x
CC1=CC(=C2C(=O)c3ccccc3C2=O)C=C(C)N1Cc1ccco1,u,-13%,78,40µM*,u,110%
Cc1ccc(NC(=S)NCc2cccn2C)cc1,u,u,u,-18%,-24%,x
O=C(N/N=C/c1ccccc1Cl)c1cccc(F)c1,74%,-7%,58,12%,14%,123%
CCCCn1c(=O)[nH]c(=O)c2c1nc(-c1cc(Br)ccc1OC)n2C,u,-11%,-7,-7%,-16%,u
FC(F)(F)c1ccc(C2[C@H]3CN(Cc4ccc(-c5ccccc5)cc4)[C@H](c4ccccc4)C34CC2(c2ccccc2)C4)cc1 (stereo partly specified),-99%,-2%,17,50µM*,-2%[8.37 µM],u
CC(=O)c1c(C)n(CC(=O)NCc2ccc3c(c2)OCO3)c2ccccc12,-3%,4%,u,0%,10µM*,1%
Fc1ccc(NC(=S)N/N=C/c2ccc(F)c(F)c2)cc1,u,28%,u,-3%,-16%,-16%
COc1ccc(-c2[nH]ncc2Oc2ccccc2OC)c(O)c1,-13%,-20%,4,-12%,-25%,u
COc1ccc(N2CCN(C(=O)CSc3nnc(C4CC4)n3C3CC3)CC2)cc1,x,x,-6,x,x,x

# Screens as filed in PubChem.
